# Activity calls are given as the source filed them. The call rests on the fitted dose curve.
# Target: Tumor susceptibility gene 101 protein (Homo sapiens) (UniProt Q99816)
# Test: qHTS Validation Assay for Iinhibitors of HIV-1 Budding by Blocking the Interaction of PTAP/TSG101 (AID 485342)
# Settings: TSG101-PTAP binding, fluorescence polarization, 4-point titration; series mostly up to 115 µM
# Source text: NIH Molecular Libraries Probe Production Network [MLPCN]
# NIH Chemical Genomics Center [NCGC]
# PI Name: Dr. Eric Freed, NCI
# Stages of the HIV-1 replication cycle, specifically virus assembly and release, provide underexploited targets for the development of novel antiviral inhibitors. The late stages of HIV-1 replication are mediated by the Gag precursor protein, Pr55Gag. Expression of Pr55Gag is both necessary and sufficient for the production of virus-like particles from Gag-expressing cells. The Gag protein hijacks key host proteins involved in endocytic machinery of the host cell to promote endosomal processing and viral budding. The budding process requires a direct interaction between a […] (PTAP) motif in the p6 domain of Gag and the cellular endosomal sorting protein known as Tsg101. In this way, the Gag PTAP motif promotes the host cells to recruit viral particles to the plasma membrane where the new viral particles are released, effectively turning the host cells into viral factories. A fluorescence anisotropy assay has been developed to quantitatively measure the PTAP-Tsg101 interaction which can be used to screen for inhibitors of this interaction.
# NCGC Assay Protocol Summary:
# Two uL of the Tsg101 binding domain in buffer (10 mM HEPES pH 7.5; 0.15 M NaCl, 0.01% Tween 20; 3 mM EDTA;0.1 mM TCEP) was dispensed into Greiner black MB 1536-well plates (final concentration 10 uM). Then, 23 nL of compounds or DMSO were delivered to each well using a pin tool. Finally, 2 uL of a FITC-labeled peptide containing the PTAP motif (1) in the same buffer was dispensed (50 nM final concentration) and the binding was allowed to proceed for 20 min. at r.t. Fluorescent polarization was determined using FITC excitation and polarized emission filters on a Perkin Elmer Viewlux.
# Keywords: Tsg101, PTAP, Gag, HIV, fluorescent polarization, MLSMR, MLPCN, NIH Roadmap, qHTS, NCGC
# Chain of Tumor susceptibility gene 101 protein (Homo sapiens) (Q99816 whole entry, looked up): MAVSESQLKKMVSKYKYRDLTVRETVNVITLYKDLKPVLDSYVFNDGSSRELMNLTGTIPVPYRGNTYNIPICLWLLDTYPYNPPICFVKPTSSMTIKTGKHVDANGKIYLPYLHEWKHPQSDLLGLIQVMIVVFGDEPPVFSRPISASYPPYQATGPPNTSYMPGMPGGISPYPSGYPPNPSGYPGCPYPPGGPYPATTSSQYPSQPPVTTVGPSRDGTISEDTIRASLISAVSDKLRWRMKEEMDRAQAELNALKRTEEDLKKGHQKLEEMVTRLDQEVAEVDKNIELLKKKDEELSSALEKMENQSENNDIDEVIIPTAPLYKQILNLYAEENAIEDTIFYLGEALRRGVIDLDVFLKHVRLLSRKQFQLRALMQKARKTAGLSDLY
row,SMILES,outcome
1,COc1cc(CC(=O)O)ccc1O,inactive
2,CCCn1c(=O)c(C)cn2nc(N)nc12,inactive
3,NC(C(=O)N[C@@H]1C(=O)N2C(C(=O)O)=C(Cl)CS[C@H]12)c1ccccc1 (stereo not given in full),inactive
4,CC(=O)/C(C)=N/O,inactive
5,CCN1C(=O)C=CC1=O,inactive
6,N=C(N)c1ccccc1,inactive
7,COC1(C2=NCCN2)COc2ccccc2O1 (stereo not given),inactive
8,CCCC[C@@]1(C2CCCC2)Cc2cc(OCC(=O)O)c(Cl)c(Cl)c2C1=O,inactive
9,CN(C)C(=O)/N=N/C(=O)N(C)C,inactive
10,COc1ccc(-c2ccc(N)[n+](CCCC(=O)O)n2)cc1,inactive
11,CCCCCC(O)CCCC(=O)O (stereo not given),inactive
12,N[C@H](C(=O)O)[C@H](Cc1ccccc1)C(=O)O,inactive
13,CN(C)CCC(c1ccc(Br)cc1)c1ccccn1 (stereo not given),inactive
14,C=CCNc1ncnc2ccc(Br)cc12,inactive
15,N[C@H](C(=O)O)c1cc(O)cc(O)c1,inactive
16,CC(=O)O[C@H]1CC2(C)[C@@H](C[C@@H](O)[C@H]3[C@@]4(C)CC[C@@H](O)[C@@H](C)[C@@H]4CC[C@@]32C)C1=C(CCC=C(C)C)C(=O)O (stereo not given in full),inactive
17,NC(=O)CNCCC(c1ccccc1)c1ccccc1,inactive
18,O=[N+]([O-])c1cccc2c(Br)[nH]nc12,inactive
19,CC(N)(C(=O)O)c1ccc(C(=O)O)cc1 (stereo not given),inactive
20,O=C(O)/C(=C/c1c(C(=O)O)[nH]c2cc(Cl)cc(Cl)c12)c1ccccc1,inactive

row,SMILES,outcome
1,CCCN(CCc1ccccc1)C1CCc2c(O)cccc2C1 (stereo not given),inactive
2,COc1cc([C@@H]2c3cc4c(cc3[C@H](O)C3COC(=O)[C@@H]32)OCO4)cc(OC)c1OC (stereo not given in full),inactive
3,Nc1nc2[nH]c(=O)cnc2c(=O)[nH]1,inactive
4,OC[C@H]1O[C@H](n2cnc3c(N[C@H]4CCC[C@@H]4O)ncnc32)[C@H](O)[C@@H]1O,inactive
5,C#CC(N)CCC(=O)O (stereo not given),inactive
6,C=CCN1CCc2c(cc(O)c(O)c2Br)[C@@H](c2ccccc2)C1,inactive
7,CN1CCC2(CCN3CCc4c(oc5ccccc45)C3C2)N(C)C1=O (stereo not given),inactive
8,N=C(N)c1ccc(OCCCCCOc2ccc(C(=N)N)cc2)cc1 (tested in a mixture with another compound),inactive
9,OC[C@H]1O[C@@H](n2cnc3cncnc32)[C@H](O)[C@@H]1O,inactive
10,COc1cc(/C=C(\C#N)C(=O)Nc2nnc(C(F)(F)F)s2)ccc1OCc1ccc(C(F)(F)F)cc1C(F)(F)F,inactive
11,NCCCCN,inactive
12,CC(=O)NNC(=O)N1Cc2ccccc2Oc2ccc(Cl)cc21,inactive
13,Cn1ccnc1,inactive
14,N#CC(C#N)=C(N)/C(C#N)=C/c1ccc(O)cc1,inactive
15,CCCCCCCCCCCCCCSCC(=O)O,inactive
16,CCC1(O)CC2CN(CCc3c([nH]c4ccccc34)[C@@](C(=O)OC)(c3cc4c(cc3OC)N(C=O)C3[C@]45CCN4CC=C[C@@](CC)([C@@H](OC(C)=O)[C@]3(O)C(=O)OC)[C@H]45)C2)C1 (stereo not given in full),inactive
17,O=c1cc(-c2ccccc2)[nH]c2nc(Cl)ccc12,inactive
18,COc1ccc(CCn2nnnc2C2(c3ccc(C)cc3)CC2)cc1,inactive
19,O=C(O)/C=C/c1cnc[nH]1,inactive
20,NCC(O)(CS(=O)(=O)O)c1ccc(Cl)cc1 (stereo not given),inactive
